Assay results taken from the supplement of paper PMC3414501.
Counter-ions that a name gives are not always drawn.

Key:
[1] = tested on: S. cerevisiae SK1 pCDA2-eGFP (USY613), sporulating; assay: CDA2-GFP sporulation assay sensitivity score (z-score vs DMSO controls); higher = stronger inhibition of sporulation, active = hit call of the paper;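 also: active if sensitivity score above 5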
[2] = tested on: S. cerevisiae NKY1551 his4x/his4B, sporulating; assay: HIS4 meiotic recombination assay sensitivity score (z-score vs DMSO controls); higher = stronger inhibition of sporulation/recombination, active = hit call of the paper;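 also: active if sensitivity score above 5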
[3] = tested on: S. cerevisiae BY4741 (wild-type), vegetative growth in YPD; assay: growth sensitivity score (doubling time z-score vs DMSO controls); higher = slower growth, strongly negative scores also mark growth inhibition (complete suppression), active = hit call of the paper
Summary of the method: (§1)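 Saccharomyces cerevisiae strains BY4741 and AD1-9 were seeded in rich medium in microtiter plates at an OD600 of 0.065. Compounds were added at a 1:100 dilution of DMSO stock. Optical density was read every 15 min for 24 hours on a Tecan GENios reader. Average doubling time was the time taken to reach a set generation point divided by generation number, and the growth sensitivity score was (compound mean − DMSO-control mean)/DMSO-control SD, using eight DMSO controls per experiment.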

[4] = tested on: S. cerevisiae AD1-9 (efflux-pump deficient), vegetative growth in YPD; assay: as above
Summary of the method: as §1

C[C@H]1COc2c(N3CCN(C)CC3)c(F)cc3c(=O)c(C(=O)O)cn1c23 [Levofloxacin] (stock concentration (mM, diluted 1:100): 10)
CDA2-GFP sporulation assay sensitivity score [1]: -0.01 (inactive)
HIS4 meiotic recombination assay sensitivity score [2]: 0.16 (inactive)
growth sensitivity score [3]: -0.66 (inactive)

Nc1nnc(-c2cccc(Cl)c2Cl)c(N)n1 [Lamotrigine] (stock concentration (mM, diluted 1:100): 10.3)
CDA2-GFP sporulation assay sensitivity score [1]: 0.64 (inactive)
HIS4 meiotic recombination assay sensitivity score [2]: -1.72 (inactive)
growth sensitivity score [3]: -1.57 (inactive)

Cc1c(C(=O)NN2CCCCC2)nn(-c2ccc(Cl)cc2Cl)c1-c1ccc(I)cc1 (stock concentration (mM, diluted 1:100): 10)
CDA2-GFP sporulation assay sensitivity score [1]: -0.97 (inactive)
HIS4 meiotic recombination assay sensitivity score [2]: 1.13 (inactive)
growth sensitivity score [3]: -2.45

COCCOC(=O)C1=C(C)NC(C)=C(C(=O)OC(C)C)C1c1cccc([N+](=O)[O-])c1 (stereo not drawn) [Nimodipine] (stock concentration (mM, diluted 1:100): 10)
CDA2-GFP sporulation assay sensitivity score [1]: 0.44 (inactive)
growth sensitivity score [4]: 260 (active)
growth sensitivity score [3]: 0.46 (inactive)

CNCCCC12CCC(c3ccccc31)c1ccccc12 [Maprotilline hydrochloride] (stock concentration (mM, diluted 1:100): 10)
CDA2-GFP sporulation assay sensitivity score [1]: 0.21 (inactive)
growth sensitivity score [4]: 86.6 (active)
growth sensitivity score [3]: 2.3 (active)

O=C(O)/C=C/c1ccc(Cn2ccnc2)cc1 [Ozagrel hydrochloride] (stock concentration (mM, diluted 1:100): 8.6)
CDA2-GFP sporulation assay sensitivity score [1]: 0.27 (inactive)
growth sensitivity score [4]: 0.64 (inactive)
growth sensitivity score [3]: 2.72 (active)

Cc1ccc(NC(=O)c2ccc(CN3CCN(C)CC3)cc2)cc1Nc1nccc(-c2cccnc2)n1 [Imatinib mesylate] (stock concentration (mM, diluted 1:100): 8.4)
CDA2-GFP sporulation assay sensitivity score [1]: 7.85 (active)
growth sensitivity score [4]: 7.33 (active)
growth sensitivity score [3]: 0.53 (inactive)

CCOC(=O)C1=C(C)NC(C)=C(C(=O)OC)C1c1cccc([N+](=O)[O-])c1 (stereo not drawn) [Nitrendipine] (stock concentration (mM, diluted 1:100): 10)
CDA2-GFP sporulation assay sensitivity score [1]: 10.3 (active)
growth sensitivity score [4]: 23.1 (active)
growth sensitivity score [3]: 1.09 (inactive)

C[N+]1(C)CCC(OC(=O)C(O)(c2ccccc2)C2CCCC2)C1 (stereo not drawn) [Glycopyrrolate] (stock concentration (mM, diluted 1:100): 10)
CDA2-GFP sporulation assay sensitivity score [1]: 1.55 (inactive)
growth sensitivity score [4]: -0.14 (inactive)
growth sensitivity score [3]: -0.04 (inactive)

Clc1ccc(CO/N=C(\Cn2ccnc2)c2ccc(Cl)cc2Cl)c(Cl)c1 [Oxiconazole nitrate] (stock concentration (mM, diluted 1:100): 10)
CDA2-GFP sporulation assay sensitivity score [1]: 0.87 (inactive)
growth sensitivity score [4]: 47.9 (active)
growth sensitivity score [3]: 66.3 (active)

COc1ccc(-c2oc3c(CC=C(C)C)c(O[C@@H]4O[C@H](CO)[C@@H](O)[C@H](O)[C@H]4O)cc(O)c3c(=O)c2O[C@@H]2O[C@@H](C)[C@H](O)[C@@H](O)[C@H]2O)cc1 [Icariin] (stock concentration (mM, diluted 1:100): 10)
CDA2-GFP sporulation assay sensitivity score [1]: -1.61 (inactive)
HIS4 meiotic recombination assay sensitivity score [2]: 0.32 (inactive)
growth sensitivity score [3]: -1.71 (inactive)

NC(=O)N1c2ccccc2CC(=O)c2ccccc21 [Trileptal] (stock concentration (mM, diluted 1:100): 10)
HIS4 meiotic recombination assay sensitivity score [2]: -2.89 (inactive)
growth sensitivity score [4]: 1.04 (inactive)
growth sensitivity score [3]: 1.24 (inactive)

CCCc1nc2c(C)cc(-c3nc4ccccc4n3C)cc2n1Cc1ccc(-c2ccccc2C(=O)O)cc1 [Telmisartan] (stock concentration (mM, diluted 1:100): 10)
CDA2-GFP sporulation assay sensitivity score [1]: -1.44 (inactive)
growth sensitivity score [4]: 43.7 (active)
growth sensitivity score [3]: 85.7 (active)

COC(=O)C1=C(C)NC(C)=C(C(=O)OC2CCCN(Cc3ccccc3)C2)C1c1cccc([N+](=O)[O-])c1 (stereo not drawn) [Benidipine hydrochloride] (stock concentration (mM, diluted 1:100): 6)
CDA2-GFP sporulation assay sensitivity score [1]: 4.32 (inactive)
growth sensitivity score [4]: -3.4
growth sensitivity score [3]: 1.95 (inactive)

CN(C)CCOC(C)(c1ccccc1)c1ccccn1 (stereo not drawn) [Doxylamine succinate] (stock concentration (mM, diluted 1:100): 10)
CDA2-GFP sporulation assay sensitivity score [1]: -0.3 (inactive)
growth sensitivity score [4]: -0.68 (inactive)
growth sensitivity score [3]: 1.39 (inactive)

CCCCCCCCCCC[C@@H](C[C@@H]1OC(=O)[C@H]1CCCCCC)OC(=O)[C@H](CC(C)C)NC=O [Orlistat] (stock concentration (mM, diluted 1:100): 10)
CDA2-GFP sporulation assay sensitivity score [1]: -2.33 (inactive)
growth sensitivity score [4]: -0.73 (inactive)
growth sensitivity score [3]: 0.78 (inactive)

C=C1/C(=C\C=C2/CCC[C@]3(C)[C@@H]([C@H](C)CCCC(C)(C)O)CC[C@@H]23)C[C@@H](O)C[C@@H]1O [Calcitriol] (stock concentration (mM, diluted 1:100): 10)
CDA2-GFP sporulation assay sensitivity score [1]: 3.05 (inactive)
growth sensitivity score [4]: 21.1 (active)
growth sensitivity score [3]: -0.32 (inactive)

COc1ccc2[nH]c([S+]([O-])Cc3ncc(C)c(OC)c3C)nc2c1 (stereo not drawn) [Omeprazole] (stock concentration (mM, diluted 1:100): 10)
CDA2-GFP sporulation assay sensitivity score [1]: 6.11 (inactive)
growth sensitivity score [4]: -3.25
growth sensitivity score [3]: 0.39 (inactive)

CN1CCc2cc(Cl)c(O)cc2[C@@H](c2ccccc2)C1 (stock concentration (mM, diluted 1:100): 9.9)
CDA2-GFP sporulation assay sensitivity score [1]: 15.9 (active)
growth sensitivity score [4]: 0.38 (inactive)
growth sensitivity score [3]: -0.55 (inactive)

CC(C)(C)C(O)/C=C/c1ccc2c(c1)OCO2 (stereo not drawn) [Stiripentol] (stock concentration (mM, diluted 1:100): 10)
CDA2-GFP sporulation assay sensitivity score [1]: 5.09 (inactive)
growth sensitivity score [4]: 5.27 (active)
growth sensitivity score [3]: 2.6 (active)

CC(C(=O)O)c1ccc(-c2ccccc2)c(F)c1 (stereo not drawn) [Flurbiprofen] (stock concentration (mM, diluted 1:100): 11.4)
CDA2-GFP sporulation assay sensitivity score [1]: -0.22 (inactive)
growth sensitivity score [4]: 0.77 (inactive)
growth sensitivity score [3]: 0.01 (inactive)

O=C(NCCN1CCOCC1)c1ccc(Cl)cc1 [Moclobemide] (stock concentration (mM, diluted 1:100): 10)
CDA2-GFP sporulation assay sensitivity score [1]: 0.72 (inactive)
growth sensitivity score [4]: 0.15 (inactive)
growth sensitivity score [3]: -0.18 (inactive)

C[C@]12CC[C@@H]3c4ccc(OS(=O)(=O)O)cc4CC[C@H]3[C@@H]1CCC2=O (stock concentration (mM, diluted 1:100): 10)
CDA2-GFP sporulation assay sensitivity score [1]: 4.09 (inactive)
growth sensitivity score [4]: 0.01 (inactive)
growth sensitivity score [3]: -0.87 (inactive)

CC1=Nc2ccc(Cl)cc2S(=O)(=O)N1 [Diazoxide] (stock concentration (mM, diluted 1:100): 10)
CDA2-GFP sporulation assay sensitivity score [1]: 3.2 (inactive)
growth sensitivity score [4]: 0.08 (inactive)
growth sensitivity score [3]: -0.72 (inactive)

C[C@H]1COc2c(C3(N)CC3)c(F)cc3c(=O)c(C(=O)O)cn1c23 [Pazufloxacin] (stock concentration (mM, diluted 1:100): 10)
CDA2-GFP sporulation assay sensitivity score [1]: 0.17 (inactive)
growth sensitivity score [4]: 0.07 (inactive)
growth sensitivity score [3]: -1.05 (inactive)

Nc1nc(Cl)nc2c1ncn2[C@H]1C[C@H](O)[C@@H](CO)O1 [2-Chloro-2-Deoxyadenosine] (stock concentration (mM, diluted 1:100): 10)
CDA2-GFP sporulation assay sensitivity score [1]: 1.98 (inactive)
growth sensitivity score [4]: -1.81 (inactive)
growth sensitivity score [3]: -0.67 (inactive)

COc1cc2nc(N(C)CCCNC(=O)C3CCCO3)nc(N)c2cc1OC (stereo not drawn) [Alfuzosin] (stock concentration (mM, diluted 1:100): 10)
CDA2-GFP sporulation assay sensitivity score [1]: 0.06 (inactive)
growth sensitivity score [4]: -1.12 (inactive)
growth sensitivity score [3]: -0.26 (inactive)

CN(C)CCCSc1ccccc1NC(=O)/C=C/c1ccccc1 [Cinanserin] (stock concentration (mM, diluted 1:100): 10)
CDA2-GFP sporulation assay sensitivity score [1]: 1.28 (inactive)
growth sensitivity score [4]: 41.8 (active)
growth sensitivity score [3]: 1.35 (inactive)

COc1cc2c(cc1OC)C(=O)C(CC1CCN(Cc3ccccc3)CC1)C2 (stereo not drawn) [Donepezil] (stock concentration (mM, diluted 1:100): 9.1)
CDA2-GFP sporulation assay sensitivity score [1]: 4.44 (inactive)
growth sensitivity score [4]: 3.1 (active)
growth sensitivity score [3]: 2.75 (active)

CN(CCOc1ccc(NS(C)(=O)=O)cc1)CCc1ccc(NS(C)(=O)=O)cc1 [Dofetilide] (stock concentration (mM, diluted 1:100): 10)
CDA2-GFP sporulation assay sensitivity score [1]: -0.99 (inactive)
growth sensitivity score [4]: -1.59 (inactive)
growth sensitivity score [3]: -2.19

NC(=O)OCC(COC(N)=O)c1ccccc1 [Felbamate] (stock concentration (mM, diluted 1:100): 14)
CDA2-GFP sporulation assay sensitivity score [1]: -0.27 (inactive)
growth sensitivity score [4]: -0.62 (inactive)
growth sensitivity score [3]: -0.94 (inactive)

CO[C@H]1/C=C/O[C@@]2(C)Oc3c(C)c(O)c4c(O)c(c(/C=N/N5CCN(C6CCCC6)CC5)c(O)c4c3C2=O)NC(=O)/C(C)=C\C=C\[C@H](C)[C@H](O)[C@@H](C)[C@@H](O)[C@@H](C)[C@H](OC(C)=O)[C@@H]1C [Rifapentine] (stock concentration (mM, diluted 1:100): 10)
CDA2-GFP sporulation assay sensitivity score [1]: 14.2 (inactive)
growth sensitivity score [4]: -0.99 (inactive)
growth sensitivity score [3]: 0.15 (inactive)

C[C@@H]1CN(CCCn2c3ccccc3c3ccccc32)C[C@H](C)N1 [Rimcazole] (stock concentration (mM, diluted 1:100): 10.1)
CDA2-GFP sporulation assay sensitivity score [1]: 14.4 (active)
growth sensitivity score [4]: 20.3 (active)
growth sensitivity score [3]: 89.4 (active)

CC(=O)SCC(Cc1ccccc1)C(=O)NCC(=O)OCc1ccccc1 (stereo not drawn) [Acetorphan] (stock concentration (mM, diluted 1:100): 10)
CDA2-GFP sporulation assay sensitivity score [1]: 0.9 (inactive)
growth sensitivity score [4]: 22.1 (active)
growth sensitivity score [3]: 0.93 (inactive)

Nc1ccn([C@@H]2O[C@H](CO)[C@@H](O)[C@@H]2O)c(=O)n1 [Cytarabine] (stock concentration (mM, diluted 1:100): 10)
CDA2-GFP sporulation assay sensitivity score [1]: -0.45 (inactive)
growth sensitivity score [4]: -2.83
growth sensitivity score [3]: -0.01 (inactive)

CCOC(=O)[C@H](CCc1ccccc1)N[C@@H](C)C(=O)N1[C@H](C(=O)O)C[C@@H]2CCC[C@@H]21 [Ramipril] (stock concentration (mM, diluted 1:100): 10)
CDA2-GFP sporulation assay sensitivity score [1]: 0.92 (inactive)
growth sensitivity score [4]: 2.05 (active)
growth sensitivity score [3]: -0.9 (inactive)
